# SW480 rerep – inducers of DNA re-replication in SW480 colon cancer cells; AID 624297; actives 1.8% (n = 340,000); Potency, µM (titrated, usually from 46.1 µM), usual class: activators; SW480 DNA re-replication, Hoechst DNA content imaging, 48 h; note: nearly all actives have a fitted effect of over 55% in size
#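 Quantitative HTS format with DMSO vehicle controls; 48 hr drug incubation at 37 C, then 40 min Hoechst staining and scanning imager measurement at 405 nm excitation.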
# Chronic BCR inh – chronic active BCR signaling inhibition; ABC-DLBCL IkBa-CBG/CBR reporter, luminescence ratio, 4 h; Potency, µM (doses to about 46.1 µM), hits mostly inhibitors; actives 0.05% (n = 340,000); AID 493014; active = well fitted inhibition curve with a large enough effect in the signal ratio, with a control signal flat, not every such curve was filed as active; inconclusive = small, poorly fitted or top-dose-only effect, or effect the other way, or a change in a side signal; the % refers to the signal ratio
#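 Doxycycline induced both beetle luciferases in TMD8 lymphoma cells; IKK-driven degradation limits the IkappaBalpha-fused green signal, while red luminescence normalises for cell number and nonspecific effects. Compounds tested up to 46 uM, 4 hrs.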
# TDP1 cell CPT – DT40-hTDP1 cell growth loss with CPT; chicken DT40 Tdp1-/-;hTDP1 cells + 20 nM CPT, ATP luminescence, 48 h; Potency, µM (titrated, usually from 46.2 µM), usual class: inhibitors; actives 12% (n = 420,000); AID 686979; note: nearly all actives have a fitted effect of over 55% in size
#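 Cell growth measured by CellTiter-Glo luminescence after a minimum 48 h, 37 C compound exposure with 20 nM CPT in Tdp1-knockout DT40 cells stably expressing hTDP1, seeded 400/well; qHTS titration format.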
# MCF10A rereplic – DNA re-replication induction in MCF 10a cells. Potency, µM (highest dose often 46.1 µM), hits mostly activators. actives 2.9% (n = 350,000). MCF 10A DNA re-replication, Hoechst nuclear intensity, 48 h. AID 624296; note: nearly all actives have a fitted effect of over 50% in size
# IL-1B inflam inh – inhibitors of inflammasome signaling (IL-1 beta secretion); THP-1 LPS/ATP IL-1B secretion, AlphaLISA, 16 h; stronger effect = lower value; activity change, % at 57.5 µM; actives 4.7% (n = 360,000); AID 743279; in the data active = activity change below about -50%; inconclusive = mostly about -30% to -49%
#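 Secreted IL-1B measured by AlphaLISA bead assay after 16 h compound exposure of THP-1 cells; compounds (final up to 57.5 uM) added 1 h before LPS (250 ng/mL) and ATP (1.25 mM) stimulation; lower signal means less secretion.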
# DT40 TDP1 no CPT – qHTS for Inhibitors of human tyrosyl-DNA phosphodiesterase 1 (TDP1): qHTS in cells in absence of CPT | DT40 Tdp1-/- hTDP1 cells, no CPT, ATP luminescence, 48 h | Potency, µM (highest dose often 46.2 µM), most hits filed as inhibitors | actives 15% (n = 420,000); note: nearly all actives have a fitted effect of over 55% in size
#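 Cells were dispensed at 400 per well, compounds added by pin tool, plates incubated ≥48 hr at 37 °C, then CellTiter-Glo added for 30 min at room temperature before luminescence reading. Line: DT40 Tdp1-/- complemented with hTDP1; camptothecin omitted.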
# A number is an active result; . = inactive; ? = inconclusive; / = no result given; [ ] = remark or other dose. This is a sample that favours compounds with a hit; in the whole collection about 19% have one here. Unless noted, calls come from the whole dose curve; as a rule, active = well fitted curve in the direction sought with a large enough effect; inconclusive = small, poorly fitted or top-dose-only effect, or another doubt; inactive = no such curve, though single readings can be large; an effect the other way counts as inactive or inconclusive.
SMILES,SW480 rerep,Chronic BCR inh,TDP1 cell CPT,MCF10A rereplic,IL-1B inflam inh,DT40 TDP1 no CPT
OCc1ccccc1-c1cnc2cccnn12,/,/,.,/,.,.
O=[N+]([O-])c1ccc(-c2cnc(SC(c3ccccc3)c3ccccc3)[nH]2)cc1,?,?,?,?,-52,?
CN(c1ccccc1)c1ncnc2c1cnn2C,/,?,.,/,/,?
CCCNC(=O)C1CC(c2ccc(C(F)(F)F)cc2)=NO1 (stereo not given),.,.,11.6µM,.,.,11.6µM
COc1ccc(OC)c(N(CC(=O)NCCSCc2ccc(C)cc2)S(C)(=O)=O)c1,?,.,.,?,-62.2,?
Cc1ccc2nc(SC(C)C(=O)Nc3cccc([N+](=O)[O-])c3)[nH]c2c1 (stereo not given),.,.,?,.,-73,?
Cc1ccc(-c2cc(C(=O)N/N=C/c3cccnc3)c3ccccc3n2)cc1C,.,/,8.2µM,.,.,8.2µM
CC(=O)Nc1cc2c3c(c1)CCC(=O)N3CCC2,.,.,.,.,.,.
CN1C(=O)CCC2(c3ccccc3)CC=C(O)C=C12 (stereo not given),.,/,.,.,.,.
CC(=O)N1CCc2cc(S(=O)(=O)CCC(=O)NCCc3ccccc3)ccc21,.,.,.,.,.,.
CC(C)c1nnc(NC(=O)CCS(=O)(=O)c2nc(-c3cccs3)cc(C(F)(F)F)n2)s1,?,?,2.9µM,3.7µM,-110,4.1µM
Cc1ccc(NC(=O)CSc2nc3ccccc3nc2N2CCCC2)cc1,.,.,12µM,.,.,9.2µM
CCN(CC)S(=O)(=O)c1ccc2c(c1)N(CC(=O)NCCCN1CCN(c3cc(C)ccc3C)CC1)C(=O)CO2,/,?,2.59µM,/,/,4.61µM
Cc1cc(C)c(O)c(NC(=S)NC(=O)Cc2ccccc2)c1,.,.,?,.,.,?
O=C(NCC1CCN(Cc2cccc(Cl)c2)CC1)Nc1ccc(Cl)cc1,.,?,?,.,-61,?
COc1ccccc1CNC(=O)[C@H](C)N1C(=O)N2CCc3c([nH]c4ccccc34)[C@@]2(C)C1=O,.,.,29µM,.,.,18µM
COc1ccccc1N1CC(C(=O)Nc2nnc(SCC(=O)N3CCOCC3)s2)CC1=O (stereo not given),.,.,.,.,.,.
CCN(CC)c1ccc(C(=O)NCc2ccc3c(c2)CCN3C(=O)c2ccc(F)cc2)cc1,/,.,5.8µM,/,/,4.6µM
C/C(=N\NC(=O)c1ccncc1)c1cccnc1,?,.,.,.,.,.
O=C1CCN(Cc2ccccc2)CCN1[C@H](COc1ccccc1)Cc1ccccc1,.,.,20.6µM,.,?,20.6µM
CN(C)C(=O)CCc1ccc2c3c([nH]c2c1)[C@]1(C)[C@@H](C(=O)N2CCOCC2)C[C@H](CC(=O)NCC24CC5CC(CC(C5)C2)C4)C(=O)N1CC3,?,.,15µM,?,.,?
CN(C(=O)CSc1cccc[n+]1[O-])c1ccccc1,.,.,.,.,.,.
CSCCC(NC(=O)c1ccco1)C(=O)N1CCN(c2ccccc2O)CC1 (stereo not given),.,.,.,.,.,?
CC(C)OCCCn1c(SCc2ccccc2Cl)nc2c(sc3ccccc32)c1=O,/,?,.,/,/,.
O=C(OCC(=O)N1CCC(Cc2ccccc2)CC1)c1cc(Br)ccc1O,.,.,.,.,.,?
SMILES,SW480 rerep,Chronic BCR inh,TDP1 cell CPT,MCF10A rereplic,IL-1B inflam inh,DT40 TDP1 no CPT
CC(C)c1ccc(CNc2nc(-c3ccco3)nn2S(=O)(=O)c2ccccc2)cc1,/,/,23µM,/,/,?
O=C(c1ccc(Cl)c(S(=O)(=O)N2CCCCC2)c1)N1CCCC(C(F)(F)F)C1 (stereo not given),.,.,.,?,.,?
Cc1ccc(Cl)cc1N1CCN(S(=O)(=O)c2ccc3oc(=O)c4ncn(C)c4c3c2)CC1,/,/,.,/,/,.
CCN(CC)S(=O)(=O)c1ccc2c(c1)N(CC(=O)NCCCN1CCN(c3ccccc3F)CC1)C(=O)CO2,/,/,23.1µM,/,/,?
Cn1c(=O)c(C(=O)CN2CCCCCC2)c(N)n(Cc2ccccc2)c1=O,.,.,.,?,.,.
O=S(=O)(Cc1ccccc1)Nc1cccc(F)c1,.,.,.,.,.,?
CCOC(=O)C1CCN(S(=O)(=O)c2ccc3c4c(cccc24)C(=O)N3CC)CC1,.,?,.,.,.,.
CC(C)OC(=O)/C(=C\c1cccc2ccccc12)NC(=O)c1ccccc1,.,.,?,?,-79,?
CCN(CC)S(=O)(=O)c1ccc(NC(=O)c2ccc(OCC3CCCO3)cc2)cc1 (stereo not given),.,.,23.1µM,?,?,14.6µM
CN(C(=O)c1cccc(NC(=O)Cc2cccc(NC(=O)C3CCCN(C(=O)C4CCCC4)C3)c2)c1)C1CCC1 (stereo not given),?,/,16µM,.,.,?
Fc1ccccc1N1CCN(C2CCCN(Cc3cccc(C(F)(F)F)c3)C2)CC1 (stereo not given),.,.,?,?,.,16µM
Cc1cc(C)nc(N2CCC(C(=O)NCCc3ccccc3)CC2)n1,.,.,8.2µM,.[0.0737 µM],.,9.2µM
